According to PubChem BioAssay (NCI):
This is part of a sample that, as a whole, favours compounds with a hit. Of some 83,000 tested, about 20% had one in any assay.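 Negative percent growth values reflect cell death: -40 means 40% of the cells present at the start died, and -100 means all died.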 A number with no mark means an inactive call. The source made the active and inactive calls. The calls were made as follows: active = growth percent below 10; inactive = the rest.

System: MDA-MB-468 breast
Assay: NCI-60 one-dose screen, 48 h (100 = growth as untreated, 0 = no growth, -100 = all killed)
Details: 10 µM unless noted

In order of rising growth:
1. O=C(/C=C/C12c3ccccc3C(c3ccccc31)C1C(=O)NC(=O)C12)c1ccc(Cl)cc1Cl (stereo unspecified)  23.8%
2. CCCCn1c(-c2ccc(O)cc2)cn2c3c(=O)[nH]c(=O)n(C)c3nc12  43.4%
3. COc1nc2c(cc1S(=O)(=O)c1ccccc1)CCc1c-2cnn1-c1cccc(Cl)c1  60%
4. COc1cc(C2CC(c3ccc(Cl)cc3)=NN2C(C)=O)ccc1Oc1ccnc2cc(Cl)ccc12 (stereo unspecified)  67.4%
5. COc1ccc(-c2cc(-c3cc4ccccc4oc3=O)n(-c3ccccc3)n2)cc1  87.3%
6. N#Cc1c(-c2ccccc2)[nH]c2ncc(-c3ccccc3)n2c1=O  91.8%
7. C=C(C)[C@@H]1CC[C@]2(C(=O)N3CCNCC3)CC[C@]3(C)[C@H](CC[C@@H]4[C@@]5(C)C/C(=C/c6ccncc6)C(=O)C(C)(C)[C@@H]5CC[C@]43C)[C@@H]12  95%
8. O=C(OCC(O)C(=O)NC12CC3CC(CC(C3)C1)C2)c1cccc(Br)c1 (stereo unspecified)  99.9%

For CS(=O)(=O)CCNCc1ccc(-c2ccc3ncnc(Nc4ccc(OCc5cccc(F)c5)c(Cl)c4)c3c2)o1, the growth was -56.5% (active).
CCCCc1ccc(N=Nc2ccc(OCC[N+](C)(C)C)cc2)cc1 was tested, and the growth was 4.13% (active).

In the case of Brc1cccc(-c2nc(-c3ccc4c(c3)OCCO4)co2)c1, the growth is reported as 34.9% [25 µM].
